In PubChem BioAssay (EPA / NIEHS):
The source made the active and inactive calls. Rule for the calls: active = hit-call score of the fitted dose curve at least 0.9, where 1 is the maximum; inactive = score below 0.9.

Tests used:
Conditions in all cases: mRNA level, 48 h; actives raise or lower the signal
[1] = read-out: Glutamate-cysteine ligase catalytic (GCLC), GCLC (gene 2729); experiment: LTEA_HepaRG_GCLC: Life Technologies and Expression Analysis (LTEA) Assay for Glutamate-cysteine ligase catalytic (GCLC) using HepaRG (AID 2283498)
Summary of the method: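 Read-out is GCLC transcript level by Fluidigm-based TaqMan qRT-PCR, normalized to three housekeeping genes and fitted in both directions relative to 0.5% DMSO. Human HepaRG cells received chemicals for 48 h, up to 100 uM.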

[2] = read-out: growth arrest and DNA damage 45 (GADD45G), GADD45G (gene 10912); experiment: LTEA_HepaRG_GADD45G: Life Technologies and Expression Analysis (LTEA) Assay for growth arrest and DNA damage 45 (GADD45G) using HepaRG (AID 2283499)
Summary of the method: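 GADD45G transcript level by qRT-PCR (housekeeping-normalized: ACTB, GAPDH, POLR2A) after 48 h chemical treatment of a single HepaRG lot in serum-free induction medium; eight-point half-log series up to 100 uM in 0.5% DMSO, duplicates, up- or down-regulation scored.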

[3] = read-out: Glutamate-cysteine ligase regulatory (GCLM), GCLM (gene 2730); experiment: LTEA_HepaRG_GCLM: Life Technologies and Expression Analysis (LTEA) Assay for Glutamate-cysteine ligase regulatory (GCLM) using HepaRG (AID 2283500)
Summary of the method: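 Differentiated HepaRG cells exposed 48 h in serum-free induction medium to eight half-log concentrations up to 100 uM (0.5% DMSO). GCLM mRNA by TaqMan qRT-PCR, normalized to ACTB, GAPDH and POLR2A; bidirectional fit versus DMSO.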

[4] = read-out: Heat shock 70 kDa protein 1 (HSPA1A), gene 3303; experiment: LTEA_HepaRG_HSPA1A: Life Technologies and Expression Analysis (LTEA) Assay for Heat shock 70 kDa protein 1 (HSPA1A) using HepaRG (AID 2283502)
Summary of the method: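 Human HepaRG cells in serum-free induction medium were exposed in duplicate for 48 h to 8 half-log concentrations, highest 100 uM, in 0.5% DMSO. HSPA1A mRNA read by TaqMan qRT-PCR, normalized to ACTB, GAPDH, POLR2A, fitted bidirectionally against DMSO.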

[5] = read-out: Hypoxia-inducible factor 1-alpha (Homo sapiens) (UniProt Q16665); experiment: LTEA_HepaRG_HIF1A: Life Technologies and Expression Analysis (LTEA) Assay for Hypoxia-inducible factor 1 (HIF1A) Trancription factor using HepaRG (AID 2283503)
Summary of the method: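 Differentiated HepaRG cells in serum-free induction medium exposed 48 h, in duplicate, to 8-point half-log series from 100 uM in 0.5% DMSO. HIF1A mRNA measured by TaqMan qRT-PCR, normalized to ACTB/GAPDH/POLR2A, fitted bidirectionally versus DMSO.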

[6] = read-out: 3-Hydroxy-3-Methylglutaryl-CoA Synthase 2 (HMGCS2), HMGCS2 (gene 3158); experiment: LTEA_HepaRG_HMGCS2: Life Technologies and Expression Analysis (LTEA) Assay for 3-Hydroxy-3-Methylglutaryl-CoA Synthase 2 (HMGCS2) using HepaRG (AID 2283504)
Summary of the method: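 Readout is HMGCS2 transcript by qRT-PCR, housekeeping-normalised (ACTB/GAPDH/POLR2A) and fitted bidirectionally against 0.5% DMSO. Differentiated HepaRG cells received chemicals 48 h, duplicate wells, eight half-log concentrations topping at 100 uM.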

HGF (gene 3082) = experiment: LTEA_HepaRG_HGF: Life Technologies and Expression Analysis (LTEA) Assay for Hepatocyte Growth Facto (HGF) using HepaRG (AID 2283505)
Summary of the method: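 HGF transcript was quantified by TaqMan qRT-PCR against three housekeeping genes after 48 h treatment of HepaRG cells. Exposure ran in duplicate over eight half-log steps topping at 100 uM in 0.5% DMSO vehicle.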

[7] = read-out: Insulin Like Growth Factor 1 (IGF1), IGF1 (gene 3479); experiment: LTEA_HepaRG_IGF1: Life Technologies and Expression Analysis (LTEA) Assay for Insulin Like Growth Factor 1 (IGF1) using HepaRG (AID 2283506)
Summary of the method: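 Differentiated HepaRG cells in serum-free induction medium, exposed 48 h in duplicate to 8 half-log concentrations up to 100 uM in 0.5% DMSO. IGF1 mRNA by Fluidigm qRT-PCR, normalised to ACTB, GAPDH and POLR2A.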

[8] = read-out: Intercellular Adhesion Molecule 1 (ICAM1), ICAM1 (gene 3383); experiment: LTEA_HepaRG_ICAM1: Life Technologies and Expression Analysis (LTEA) Assay for Intercellular Adhesion Molecule 1 (ICAM1) using HepaRG (AID 2283507)
Summary of the method: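 ICAM1 transcript levels measured by qRT-PCR, normalized to three housekeeping genes (ACTB, GAPDH, POLR2A), after 48 h chemical exposure of HepaRG cells. Duplicate eight-point half-log series from 100 uM in 0.5% DMSO; gain or loss fitted against vehicle.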

[9] = read-out: Insulin-like growth factor-binding protein 1 (IGFBP1), IGFBP1 (gene 3484); experiment: LTEA_HepaRG_IGFBP1: Life Technologies and Expression Analysis (LTEA) Assay for Insulin-like growth factor-binding protein 1 (IGFBP1) using HepaRG (AID 2283508)
Summary of the method: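 Read-out is qRT-PCR transcript level normalized to three housekeeping genes, fitted in both directions against 0.5% DMSO. Differentiated HepaRG cells received eight half-log concentrations (top 100 uM) in duplicate for 48 h in serum-free induction medium.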

[10] = read-out: Interleukin 6 (IL6), IL6 (gene 3569); experiment: LTEA_HepaRG_IL6: Life Technologies and Expression Analysis (LTEA) Assay for Interleukin 6 (IL6) using HepaRG (AID 2283509)
Summary of the method: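 HepaRG, ~100,000 cells/well, 48 h pre-culture; serum-free induction medium; cmpd 8-pt half-log from 100 uM, 0.5% DMSO, duplicate, 48 h. Lysis in RLT, TaqMan qRT-PCR; gain or loss vs DMSO.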

[11] = read-out: Potassium channel subfamily K member 1 (KCNK1), KCNK1 (gene 3775); experiment: LTEA_HepaRG_KCNK1: Life Technologies and Expression Analysis (LTEA) Assay for Potassium channel subfamily K member 1 (KCNK1) using HepaRG (AID 2283511)
Summary of the method: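 Gain or loss of KCNK1 mRNA is the read-out, quantified by qRT-PCR against three housekeeping genes after 48 h chemical treatment of human HepaRG liver cells. Concentrations ran from 100 uM downward in half-log steps, vehicle 0.5% DMSO.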

[12] = read-out: JUN Transcription Factor, JUN (gene 3725); experiment: LTEA_HepaRG_JUN: Life Technologies and Expression Analysis (LTEA) Assay for JUN Transcription Factor using HepaRG (AID 2283513)
Summary of the method: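 HepaRG cells, 48 h post-plating, exposed 48 h in serum-free induction medium to 8-point half-log series (top 100 uM, 0.5% DMSO), duplicate; mRNA by qRT-PCR (TaqMan, Fluidigm), normalized to ACTB/GAPDH/POLR2A; bidirectional fit vs DMSO.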

[13] = read-out: Lipase C (LIPC), LIPC (gene 3990); experiment: LTEA_HepaRG_LIPC: Life Technologies and Expression Analysis (LTEA) Assay for Lipase C (LIPC) using HepaRG (AID 2283514)
Summary of the method: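 Read-out is LIPC transcript level by TaqMan qRT-PCR, normalized to three housekeeping genes, after 48 h chemical treatment of human HepaRG liver cells. Curves span eight concentrations topping at 100 uM; activity in either direction scored relative to 0.5% DMSO.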

[14] = read-out: Lipoprotein lipase (LPL), LPL (gene 4023); experiment: LTEA_HepaRG_LPL: Life Technologies and Expression Analysis (LTEA) Assay for Lipoprotein lipase (LPL) using HepaRG (AID 2283515)
Summary of the method: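 Read-out is LPL transcript level by qRT-PCR, normalized to three housekeeping genes and fitted bidirectionally against the DMSO control. Human HepaRG cells received chemicals for 48 h at up to 100 uM.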

[15] = read-out: MicroRNA 122 (MIR122), gene 406906; experiment: LTEA_HepaRG_MIR122: Life Technologies and Expression Analysis (LTEA) Assay for MicroRNA 122 (MIR122) using HepaRG (AID 2283516); note: the transcript read is the microRNA miR-122
Summary of the method: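 Differentiated human HepaRG cells in serum-free induction medium exposed 48 h to 8 half-log concentrations from 100 uM in 0.5% DMSO, duplicate. MIR122 quantified by Fluidigm TaqMan qRT-PCR, normalised to ACTB, GAPDH, POLR2A; fold change fitted bidirectionally versus DMSO.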

[16] = read-out: Interleukin 6 Receptor (IL6R), IL6R (gene 3570); experiment: LTEA_HepaRG_IL6R: Life Technologies and Expression Analysis (LTEA) Assay for Interleukin 6 Receptor (IL6R) using HepaRG (AID 2283510)
Summary of the method: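 Differentiated HepaRG cells, plated 48 h, then exposed in duplicate for 48 h in serum-free induction medium to 8 half-log concentrations (top 100 uM, 0.5% DMSO). IL6R mRNA measured by TaqMan qRT-PCR, normalized to ACTB/GAPDH/POLR2A; bidirectional fit vs DMSO.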

[17] = read-out: matrix metalloproteinase-10 (MMP10), MMP10 (gene 4319); experiment: LTEA_HepaRG_MMP10: Life Technologies and Expression Analysis (LTEA) Assay for matrix metalloproteinase-10 (MMP10) using HepaRG (AID 2283517)
Summary of the method: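 Gain or loss of MMP10 mRNA is fitted relative to the 0.5% DMSO vehicle. The human hepatic line HepaRG receives a 48-hour serum-free exposure, in duplicate, with a maximum concentration of 100 uM.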

[18] = read-out: Keratin 19 (KRT19), KRT19 (gene 3880); experiment: LTEA_HepaRG_KRT19: Life Technologies and Expression Analysis (LTEA) Assay for Keratin 19 (KRT19) using HepaRG (AID 2283512)
Summary of the method: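 KRT19 transcript measured by TaqMan qRT-PCR, referenced to three housekeeping genes, after HepaRG cells received test chemicals for 48 h. Eight half-log concentrations, top 100 uM, 0.5% DMSO vehicle; increases and decreases both fitted.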

Measured: outcome

Hypoxia-inducible factor 1-alpha (Homo sapiens), sequence (Q16665 whole entry, looked up): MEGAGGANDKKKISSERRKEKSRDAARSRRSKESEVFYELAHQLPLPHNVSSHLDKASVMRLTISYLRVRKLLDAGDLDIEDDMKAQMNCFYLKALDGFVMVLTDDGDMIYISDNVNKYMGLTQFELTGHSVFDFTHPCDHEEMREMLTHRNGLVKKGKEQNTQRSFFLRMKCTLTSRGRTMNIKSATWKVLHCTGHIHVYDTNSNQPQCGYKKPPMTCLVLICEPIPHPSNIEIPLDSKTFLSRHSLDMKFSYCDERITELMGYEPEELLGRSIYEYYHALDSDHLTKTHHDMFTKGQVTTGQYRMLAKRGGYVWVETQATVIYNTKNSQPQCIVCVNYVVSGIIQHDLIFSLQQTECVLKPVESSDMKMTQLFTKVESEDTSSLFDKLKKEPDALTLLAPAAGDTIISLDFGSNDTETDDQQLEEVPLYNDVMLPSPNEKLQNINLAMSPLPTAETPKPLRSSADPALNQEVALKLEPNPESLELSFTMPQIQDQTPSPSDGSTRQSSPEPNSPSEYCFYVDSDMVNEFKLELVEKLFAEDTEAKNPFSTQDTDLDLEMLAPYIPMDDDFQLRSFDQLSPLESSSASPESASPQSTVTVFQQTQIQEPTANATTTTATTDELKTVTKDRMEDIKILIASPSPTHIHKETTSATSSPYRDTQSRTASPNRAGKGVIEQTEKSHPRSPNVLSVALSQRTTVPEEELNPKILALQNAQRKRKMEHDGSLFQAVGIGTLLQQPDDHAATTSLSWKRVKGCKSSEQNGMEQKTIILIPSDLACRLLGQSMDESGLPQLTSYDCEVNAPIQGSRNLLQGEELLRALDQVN

COS(C)(=O)=O
inactive: [1] | [2] | [3] | [4] | [5] | [6] | HGF (gene 3082) | [7] | [8] | [9] | [10] | [11] | [12] | [13] | [14] | [15]

OCCOCCOCCO
inactive: [1] | [2] | [3] | [4] | [5] | [6] | HGF (gene 3082) | [7] | [8] | [9] | [10] | [16] | [11] | [12] | [13] | [14] | [15]

CCN(CC)C(=S)SSC(=S)N(CC)CC
inactive: [1] | [2] | [3] | [4] | [6] | [7] | [8] | [9] | [10] | [16] | [11] | [12] | [13] | [14] | [15] | [17]

OC(Cn1cncn1)(Cn1cncn1)c1ccc(F)cc1F
inactive: [1] | [2] | [3] | [4] | [5] | [6] | HGF (gene 3082) | [7] | [8] | [9] | [10] | [11] | [18] | [12] | [13] | [14] | [15]

O=c1[nH]cnc2c1ncn2[C@H]1CC[C@@H](CO)O1
inactive: [1] | [2] | [3] | [4] | [5] | [6] | HGF (gene 3082) | [7] | [8] | [9] | [10] | [11] | [18] | [12] | [13] | [14] | [15]

CNC(C)=O
inactive: [1] | [2] | [3] | [4] | [5] | [6] | HGF (gene 3082) | [7] | [8] | [9] | [10] | [11] | [18] | [12] | [13] | [14] | [15]

CCCCCCCCCC
inactive: [1] | [2] | [3] | [4] | [5] | [6] | HGF (gene 3082) | [7] | [8] | [9] | [10] | [11] | [12] | [13] | [14] | [15] | [17]

CCCCCCCCN(C)C
inactive: [1] | [2] | [3] | [4] | [5] | [6] | HGF (gene 3082) | [7] | [8] | [9] | [10] | [11] | [12] | [13] | [14] | [15]
